# From PubChem BioAssay AID740 (SRMLSC, 2007)
# Screen size: about 96,000 compounds; about 65 (0.07%) were called active. Rule as the data show it: active = inhibition above about 25%; inactive = the rest. This excerpt belongs to a sample that is enriched for actives.
# Experiment: unspecified inhibition readout at 50 µM (AID 740)
# Details: unspecified screen; active compounds read high
row,SMILES,inhibition
1,Cc1cc(C)n(-c2nc(SCCN(C)C)c3c4c(sc3n2)CCCC4)n1,inactive
2,CCOC(=O)c1c(NC(=O)CN2CCOCC2)sc2c1CC(C)(C)OC2,1.02% (inactive)
3,COc1ccc(C2NC(=O)NC3=C2CCc2ccccc23)cc1 (stereo not given),66.1% (active)
4,S=C(Nc1ccccc1)N1CCn2c1nc1ccccc12,69.1% (active)
5,CCOC(=O)CN(C(=O)Cn1nnc2ccccc21)C(C(=O)NCCOC)c1ccccc1 (stereo not given),inactive
6,Cc1ccc(S(=O)(=O)N(CC(=O)NC2CCCCCC2)c2ccccc2F)cc1,inactive
7,Cc1cc(NC(=O)CSc2nnc(CNc3ccc(F)cc3)n2C2CCCCC2)no1,26.7% (active)
8,O=C(NCc1ccco1)c1cc(S(=O)(=O)N2CCOCC2)ccc1Cl,0.08% (inactive)
9,COc1cccc(C2=NOC(C(=O)Nc3cc(C)nn3-c3ccccc3)C2)c1OC (stereo not given),inactive
10,O=C(Nc1ccccc1-c1ccccc1)c1ccc(NC(=O)c2ccco2)cc1,61.8% (active)
11,O=C(O)c1ccc(CN2C(=O)CSC2=S)cc1,inactive
12,CS(=O)(=O)c1nc(-c2cccs2)cc(C(F)(F)F)n1,26.1% (active)
13,O=C(CN1CCN(c2ncccn2)CC1)NCCC1=CCCCC1,50.1% (active)
14,Cc1ccc(/C=C2/SC(=S)N(CC(=O)Nc3ncc(Cc4ccc(C)cc4)s3)C2=O)cc1,0.58% (inactive)
15,O=C1CC(C(=O)Nc2ccccc2)C2(CCCC2)O1 (stereo not given),inactive
16,Cc1cc(C(=O)OCC(=O)Nc2ccc(S(=O)(=O)N3CCOCC3)cc2)c(C)o1,inactive
17,COc1cc2[nH]c(=O)n(CCC(=O)NC3CCCC3)c(=O)c2cc1OC,0.82% (inactive)
18,COC(=O)c1nc(-c2ccc(C)cc2)oc1N(C)C,inactive
19,COc1ccc2nnc(-c3ccccc3)n2n1,1.04% (inactive)
20,O=C(CN1CCN(C2CCCCC2)CC1)NCCC1=CCCCC1,inactive
21,Cc1nc2nc(-c3ccccc3)[nH]n2c(=O)c1Cc1ccccc1,62% (active)
22,CCNc1nnc(-c2ccccc2OC)s1,inactive
23,CC1(C)Cc2c(c(N3CCOCC3)nc3sc4c(NN)ncnc4c23)CS1,27.3% (active)
24,Cc1ccc(NC(=S)C2=C(O)c3sccc3N(C)S2(=O)=O)cc1,52.4% (active)
25,O=C1NC2=C(CCc3ccccc32)C(c2ccc(Br)cc2)N1 (stereo not given),70.4% (active)

row,SMILES,inhibition
1,COc1ccccc1Cn1c(=O)[nH]c2cccnc21,inactive
2,COc1ccc(CCN(Cc2cc3cc(C)c(C)cc3nc2Cl)C(=O)C2CC2)cc1,inactive
3,NS(=O)(=O)c1ccc(CCNC(=O)C2CCCN2C(=O)OCc2ccccc2)cc1 (stereo not given),0.02% (inactive)
4,CC(NC(=O)c1ccc(S(=O)(=O)N(C)C)cc1)c1ccccc1 (stereo not given),26.5% (active)
5,Cc1cc(NS(=O)(=O)c2ccc(NC(=O)c3cc(-c4cccnc4)nc4ccc(Cl)cc34)cc2)no1,2.18% (inactive)
6,CC(C)(c1ccccc1)c1ccc(OCCn2cnc3ccccc3c2=O)cc1,inactive
7,CC(=O)Nc1ccc2c(c1)nc(CCN1CCOCC1)n2C,inactive
8,CCOC(=O)/C=C1\SCC(=O)N1CC(=O)NC12CC3CC(CC(C3)C1)C2,39.9% (active)
9,COc1ccc(-c2noc(CCN3C(=O)c4ccccc4C3=O)n2)cc1OC,0.08% (inactive)
10,CCSc1nnc(-c2ccc(Cl)cc2Cl)o1,1.81% (inactive)
11,CCC(NS(=O)(=O)c1ccc(OC)cc1)C(=O)NCCC1=CCCCC1 (stereo not given),0.42% (inactive)
12,CC(=O)Nc1cc(C(C)C)c(O)c(C(C)C)c1,0.28% (inactive)
13,CCOC(=O)/C=C1\SCC(=O)N1CC(=O)NC(C)C,0.15% (inactive)
14,CCC1CCCCN1C(=O)Nc1ccc(F)cc1 (stereo not given),0.1% (inactive)
15,Cn1nc([N+](=O)[O-])nc1Sc1ccc(C(C)(C)C)cc1,9.59% (inactive)
16,CCN(CC)CCNc1ncnc2c1sc1nc(N3CCOCC3)c3c(c12)CC(C)(C)SC3,inactive
17,Cc1ccccc1NC(=S)C1=C(O)c2sccc2N(C)S1(=O)=O,inactive
18,O=C(Nc1c(-c2ccccc2)nc2sccn12)c1ccccc1,48.5% (active)
19,Cc1nnc(SCC(=O)N2c3ccccc3Sc3ccccc32)n1N,0.91% (inactive)
20,O=C1NCCCc2c1oc1ccc(O)cc21,38.5% (active)
21,C=CCSc1nnc(-c2ccc(Cl)cc2Cl)o1,37.9% (active)
22,CN=C(Nc1cc(C)nn1CCC#N)c1ccc(F)cc1,0.15% (inactive)
23,CC(C)(C)OC(=O)NCCc1nnc(SCc2ccc(Cl)cc2)o1,26.6% (active)
24,Cc1cc(C)n(S(=O)(=O)/C=C/c2ccccc2)n1,40.1% (active)
25,Cc1c(NC(=O)c2c(F)c(F)c(F)c(F)c2F)c(=O)n(-c2ccccc2)n1C,0.88% (inactive)

row,SMILES,inhibition
1,Cc1c(NS(=O)(=O)c2ccc3c(c2)OCCO3)cccc1-c1nc2cccnc2s1,inactive
2,O=S(=O)(/C=C/c1ccccc1)n1cnc2ccccc21,0.11% (inactive)
3,CCC1(c2cccc(Cl)c2)NC(=O)N(Cc2cc(C(=O)OC)c(C)o2)C1=O (stereo not given),inactive
4,Nc1nc(Nc2cccc(C(F)(F)F)c2)nc(C(F)(F)F)n1,inactive
5,COCCNC(=O)C(c1ccccc1)N(CCOC)C(=O)Cn1nnc2ccccc21 (stereo not given),37.1% (active)
6,O=C(O)c1cc2nc(-c3ccc(F)cc3)cc(C(F)(F)F)n2n1,1.93% (inactive)
7,NC(=O)C1(N2CCCCC2)CCN(C(=O)CSc2nc(C(F)(F)F)cc(=O)[nH]2)CC1,1.15% (inactive)
8,Cc1ccc(-c2nnc3ccc(SCC(=O)NCc4ccco4)nn23)cc1,2.76% (inactive)
9,Cc1c(NC(=O)c2ccc(F)cc2)c(=O)n(-c2ccccc2)n1C,inactive
10,COc1ccc2c(c1OC)C(=O)OC2c1c(O)n(Cc2ccc(F)cc2)c(=O)[nH]c1=O (stereo not given),inactive
11,C(=C\c1ccccc1)/CSc1nnc(-c2cccnc2)o1,0.18% (inactive)
12,CNC(=O)c1ccc(Oc2ccc(C(=O)NC)cc2)cc1,0.48% (inactive)
13,CCc1c(C)nc2[nH]nc(NC(=O)C(F)(F)F)n2c1=O,1.45% (inactive)
14,CCn1c(SCc2nc(-c3ccccc3)no2)nnc1-c1cccs1,0.11% (inactive)
15,COC(=O)c1ccc2ccn(CC(=O)NC(C)C)c2c1,inactive
16,COc1ccc(C(=O)C(CN2CCOCC2)c2ccccc2)cc1 (stereo not given),41.7% (active)
17,COc1ccc(-c2cc(C(F)(F)F)nc(SCCC(=O)Nc3cc(C)on3)n2)cc1,inactive
18,CCOC(=O)c1cnn(-c2ccccc2)c1-n1cccc1C(=O)C(=O)Nc1ccc(F)cc1,0.4% (inactive)
19,CC1CCCN(c2ccc(C(=O)NCc3cccs3)cn2)C1 (stereo not given),0.47% (inactive)
20,COc1ccccc1Cn1c(=O)c2ccccc2n2c(Sc3ncnc4sccc34)nnc12,65.1% (active)
21,O=C1NC2=C(C(=O)c3ccccc32)C(c2ccccc2)N1 (stereo not given),0.35% (inactive)
22,O=C1CCCN1CCCNc1ccc(S(=O)(=O)N2CCCCC2)cn1,0.14% (inactive)
23,NC1C2CN(c3nc4c(cc3F)c(=O)c(C(=O)O)cn4-c3ccc(F)cc3F)CC12 (stereo not given),27.2% (active)
24,Cc1ccccc1NC(=O)c1ccc(NC(=O)c2ccco2)cc1,inactive
25,COC(=O)c1sc(S(=O)(=O)N2CCN(c3ccccc3)CC2)c(C(=O)OC)c1C,1.69% (inactive)

row,SMILES,inhibition
1,Cc1cc(C(=O)CSc2nnnn2-c2ccc(Cl)cc2)c(C)n1CC1CCCO1 (stereo not given),0.29% (inactive)
2,O=C(Nc1ccccc1)N1CCn2c1nc1ccccc12,1.31% (inactive)
3,COCc1cc(=O)n2c(-c3ccccc3OC)n[nH]c2n1,inactive
4,O=C1Cc2ccccc2C(c2ccc(Br)cc2)N1 (stereo not given),inactive
5,NC(=O)CSc1nnc2sc3ccccc3n12,20.1% (inactive)
6,O=C(c1cc(-c2ccc(Cl)cc2)n(-c2ccc(Cl)cc2)n1)N1CCOCC1,1.77% (inactive)
7,Cn1nc(C(=O)Nc2c(-c3ccccc3)nc3sccn23)c2ccccc2c1=O,2.2% (inactive)
8,CC(=O)Nc1sc(C)c(C)c1C(=O)OC1CCOC1=O (stereo not given),inactive
9,CN1CCN(c2nc(-c3ccc(Br)cc3)nnc2-c2ccccc2)CC1,inactive
10,O=c1[nH]nc(Sc2ncnc3sccc23)n1CCc1ccccc1,9.99% (inactive)
11,Cc1ccc(NC(=O)C2CCN(S(=O)(=O)c3cccs3)CC2)cc1C,0.17% (inactive)
12,Cc1cc(NC(=O)c2noc3c2CCc2ccccc2-3)no1,inactive
13,CC(C)(C)OC(=O)NCCc1nnc(SCC(=O)c2ccc(Cl)cc2)o1,inactive
14,c1ccc(CSc2nnnn2-c2cccc3ccccc23)nc1,3.06% (inactive)
15,Cc1cc(Oc2ccc(C#N)cc2)nc(N2CCOCC2)n1,inactive
16,CSc1nnnn1-c1ccc(C(=O)OCC(=O)N2CCOCC2)cc1,inactive
17,Cc1ccc(NC(=O)c2noc3c2CCc2ccccc2-3)cc1,inactive
18,CCC(CC)c1nnc(NC(=O)CN2C(=O)C3C4C=CC(C4)C3C2=O)s1 (stereo not given),inactive
19,CC(C)(C)c1ccc(OCCn2ccccc2=O)cc1,25.3% (active)
20,Oc1ccc2oc3c(c2c1)CCCC3,inactive
21,CCOC(=O)C1=C(C)Nc2nc(SC)nn2C1c1ccc(C(=O)OC)cc1 (stereo not given),0.25% (inactive)
22,CCN(CC)c1ccc(NC(=O)c2cc(Cl)ccc2OC)cc1,inactive
23,COCCn1c(SCC(=O)Nc2cc(C)cc(C)c2)nnc1C(C)C,1.46% (inactive)
24,CCc1c(C)nc2[nH]nc(-c3ccccc3C)n2c1=O,36.2% (active)
25,CS(=O)(=O)N1CCN(c2ccccc2NC(=O)Cc2ccc(Cl)cc2)CC1,1.42% (inactive)
